PD-1 reverse act: activators reversing PD-1 mediated T-cell inhibition, primary screen, luminescence, primary human CD4 T cells, PD-L1 beads. 29,000 tested, under 10 active. CellTiter-Glo 96 h. activation, % (no concentration beside the values); call rule not given here
NOMO-1 viab: NOMO-1 AML cell viability reduction, primary screen, STK33 inhibitor project, CellTiter-Glo luminescence | NOMO-1 AML viability, 72 h | inhibition, % (no concentration beside the values) | 7.5% of 37,000 active | AID 2330, 2010; in the data active = inhibition above about 80%; inconclusive = no clear call, values can overlap the other calls
STK33 kin inh: STK33 kinase inhibitors, primary screen, biochemical, luminescence, ADP-Glo, MBP substrate; 0.44% of 27,000 active; inhibition, % at 12.5 µM; in the data active = inhibition above about 20%; inconclusive = no clear call, values can overlap the other calls
Target sequence (Q9BYT3 whole entry, looked up): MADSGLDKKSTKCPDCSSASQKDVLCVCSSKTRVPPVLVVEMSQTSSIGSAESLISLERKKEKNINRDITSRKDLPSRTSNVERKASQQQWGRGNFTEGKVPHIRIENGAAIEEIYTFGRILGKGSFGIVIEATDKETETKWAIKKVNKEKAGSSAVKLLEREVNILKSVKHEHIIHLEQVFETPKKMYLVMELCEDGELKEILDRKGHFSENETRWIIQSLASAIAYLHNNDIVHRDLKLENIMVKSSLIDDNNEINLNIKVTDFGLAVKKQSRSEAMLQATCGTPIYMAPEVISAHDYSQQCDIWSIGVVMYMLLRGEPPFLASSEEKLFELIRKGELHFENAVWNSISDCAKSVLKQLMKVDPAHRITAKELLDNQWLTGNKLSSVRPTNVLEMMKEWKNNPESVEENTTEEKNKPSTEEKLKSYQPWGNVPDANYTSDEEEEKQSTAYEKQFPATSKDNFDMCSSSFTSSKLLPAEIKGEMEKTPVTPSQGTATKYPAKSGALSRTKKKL
Numbers stand for hits; . = inactive; ? = inconclusive; / = no result shown. Many of the other results were omitted from the sample, so hits are more common in it than they were.

SMILES	PD-1 reverse act	NOMO-1 viab	STK33 kin inh
Cc1nc(SCC(=O)c2cc3ccccc3oc2=O)c(C#N)c(C)c1C	/	110	.
COC(=O)c1cc2ccccc2[nH]1	.	.	/
COc1cc(/C=C/C(=O)OC2C(COC(=O)c3cc(OC)c(OC)c(OC)c3)OC(OC3(CO)OC(CO)C(O)C3O)C(O)C2O)cc(OC)c1OC (stereo not given)	.	.	.
C[C@H]1CN([C@@H](C)CO)C(=O)c2cc(NS(=O)(=O)c3ccc(F)cc3)ccc2O[C@@H]1CN(C)Cc1ccc2c(c1)OCO2	.	.	.
O=C1N(C2CCCCC2)C(=NC2CCCCC2)SC12CC2	.	.	/
C[C@@H]1CN([C@@H](C)CO)C(=O)c2cc(NC(=O)Nc3ccc(C(F)(F)F)cc3)ccc2O[C@H]1CN(C)Cc1ccc(C(F)(F)F)cc1	.	117	.
Cc1cc(I)cc(C)c1NC(=O)CSc1nnnn1-c1ccccc1	.	.	.
C[C@H]1CN([C@@H](C)CO)C(=O)Cc2cc(NC(=O)CCC(F)(F)F)ccc2O[C@H]1CN(C)S(=O)(=O)c1ccc(Cl)cc1	/	109	.
CC(C)(C)c1cc(C(F)(F)F)c(C#N)c(SCC(=O)Nc2sc3c(c2C#N)CCCC3)n1	/	97	.
CC(=O)Nc1ccc2oc3ccccc3c2c1	.	.	/
Cc1ccccc1Cn1cc(NC(=O)C2CC(c3ccc(Cl)cc3)=NO2)cn1 (stereo not given)	.	.	.
C[C@@H]1CCCCO[C@H](CN(C)Cc2ccncc2)[C@@H](C)CN([C@H](C)CO)C(=O)c2cc(NC(=O)CCCCCC(=O)Nc3ccccc3N)ccc2O1	.	.	/
COc1ccc(S(=O)(=O)Nc2ccc3c(c2)C(=O)N([C@H](C)CO)C[C@@H](C)[C@@H](CN(C)Cc2ccc(Oc4ccccc4)cc2)O3)cc1	.	111	/
Cc1ccc(N(C(C)C(=O)Nc2ccc(I)cc2)S(C)(=O)=O)cc1C (stereo not given)	/	.	.
Cn1nc(C(C)(C)C)cc1N	.	.	/
COc1ccc(CN(C)C[C@H]2Oc3ccc(NS(=O)(=O)c4ccccc4)cc3C(=O)N([C@@H](C)CO)C[C@@H]2C)cc1	.	.	.
COc1ccc(CN(C)C[C@H]2Oc3ccc(NC(=O)CCCCCC(=O)Nc4ccccc4N)cc3CC(=O)N([C@@H](C)CO)C[C@H]2C)cc1	.	.	/
CCn1c(SCC(=O)Nc2ccc3c(c2)OCCO3)nnc1-c1ccccc1O	.	.	.
Cn1c(N2C(=O)c3cccc4cccc(c34)C2=O)nc2ccccc21	.	.	.
C[C@@H]1CN([C@H](C)CO)C(=O)Cc2cc(NC(=O)CCCCCC(=O)Nc3ccccc3N)ccc2O[C@@H]1CN(C)Cc1ccc(Cl)c(Cl)c1	.	137	/
CCOc1ccc(NC(=O)Cn2cnc3scc(-c4ccc5ccccc5c4)c3c2=O)cc1	.	.	.
CCn1c(SCC(=O)Nc2ccc(F)cc2)nnc1-c1cccs1	/	.	.
C[C@@H]1CN([C@H](C)CO)C(=O)c2cc(NS(=O)(=O)c3ccc(Cl)cc3)ccc2O[C@H]1CN(C)Cc1ccc(C(=O)Nc2ccccc2N)cc1	.	.	/
COc1ccc(NC(=O)Nc2cccc3c2O[C@H](CN(C)Cc2ccc(C(=O)Nc4ccccc4N)cc2)[C@@H](C)CN([C@H](C)CO)C3=O)cc1	.	128	/
N=c1oc2ccccc2cc1C(=O)Nc1ccc(F)cc1	.	120	/
SMILES	PD-1 reverse act	NOMO-1 viab	STK33 kin inh
Cc1ccc(-n2c(=O)c3c4c(sc3n3c(SCC(=O)c5ccc(F)cc5)nnc23)CCCC4)cc1	/	96	.
COc1ccc(C(c2ccc3cccnc3c2O)N2CCOCC2)cc1 (stereo not given)	.	118	/
O=C(Nc1ccccc1C(=O)O)c1cccc(NS(=O)(=O)c2ccc(Cl)cc2)c1	/	.	.
Cc1ccc(NC(=O)CCC(=O)c2ccc(Oc3ccccc3)cc2)cc1	.	.	.
CC(C)(C)C1CCc2c(sc(NC(=O)COc3ccc(Cl)cc3)c2C(N)=O)C1 (stereo not given)	/	89.1	.
C[C@@H]1CN([C@H](C)CO)C(=O)c2cccc(NC(=O)Nc3ccccc3)c2O[C@@H]1CN(C)Cc1ccc(C(=O)Nc2ccccc2N)cc1	.	128	/
Cc1ccc2oc(-c3ccc(NC(=O)Cn4c(=O)oc5ccccc54)cc3)nc2c1	.	.	.
CCCCC/C=C\C/C=C\C(O)CCCCCCC(=O)O (stereo not given)	.	.	.
Cc1nc(-c2ccccc2)sc1C(=O)C1C(=O)C(=O)N(CCN2CCOCC2)C1c1cccs1 (stereo not given)	/	.	.
COc1ccc(C(=O)COc2cccc(NC(=O)c3ccccc3C)c2)cc1	.	.	.
Cc1ccc(S(=O)(=O)Nc2ccc3c(c2)CC(=O)N([C@@H](C)CO)C[C@H](C)[C@@H](CN(C)Cc2ccc(Cl)c(Cl)c2)O3)cc1	.	128	.
O=C(NCCCN1CCOCC1)c1ccc2nc(-c3ccccc3)c(-c3ccccc3)nc2c1	/	.	.
CC(=O)Nc1ccc(-c2nnc(SCC(=O)Nc3cccc(C(F)(F)F)c3)n2C)cc1	.	.	.
COc1ccc(CN(C)C[C@@H]2Oc3ccc(NS(=O)(=O)c4cccs4)cc3CC(=O)N([C@H](C)CO)C[C@H]2C)cc1	/	.	.
COc1cc(C(Nc2ccccn2)c2cc(Cl)c3cccnc3c2O)cc(I)c1O (stereo not given)	/	.	.
C[C@H](CO)N1C[C@H](C)[C@@H](CN(C)Cc2ccc3c(c2)OCO3)Oc2c(NC(=O)CCCCCC(=O)Nc3ccccc3N)cccc2C1=O	.	123	/
OC(CN1CCNCC1)Cn1c2ccc(Br)cc2c2cc(Br)ccc21 (stereo not given)	.	121	.
C[C@H](CO)N1C[C@H](C)[C@H](CN(C)Cc2ccncc2)Oc2ccc(NC(=O)Cc3cn(C)c4ccccc34)cc2C1=O	.	.	.
COc1cc(/C=C/C(=O)N2CCC=CC2=O)cc(OC)c1OC	/	118.9	.
C[C@@H]1CN([C@H](C)CO)C(=O)c2cc(NC(=O)Nc3ccc(C(F)(F)F)cc3)ccc2O[C@H]1CN(C)CC1CCCCC1	.	103	.
C[C@@H]1CN([C@@H](C)CO)C(=O)Cc2cc(NC(=O)Nc3ccc4c(c3)OCO4)ccc2O[C@@H]1CN(C)Cc1ccc(C(F)(F)F)cc1	.	95	/
COc1cc(C2NCCS2)cc(OC)c1OC (stereo not given)	.	.	.
CN(C)S(=O)(=O)c1ccc2c(c1)/C(=C/c1cc3c([nH]1)CCCC3)C(=O)N2	.	.	.
CCN1/C(=C\C(=S)Nc2ccccc2)Sc2ccccc21	.	.	/
CS(=O)(=O)N(CC(=O)NC1CC2CCC1C2)c1ccc(Cl)c(C(F)(F)F)c1 (stereo not given)	.	.	.
COc1ccc(N(CC(=O)Nc2ccc(Cl)c(Cl)c2)S(C)(=O)=O)cc1OC	.	.	.
CCOc1c(S(=O)(=O)NCc2ccccn2)ccc(Cl)c1Cl	.	.	.
CCOC(=O)CSc1n[nH]c(CC)n1	/	.	.
C[C@@H]1CN([C@@H](C)CO)C(=O)c2cc(NS(=O)(=O)c3ccc(F)cc3)ccc2O[C@H]1CN(C)Cc1ccc(Oc2ccccc2)cc1	.	98	.

Source: PubChem BioAssay (Broad Institute)
